Laboratory results published in the supplement of paper PMC8975748.
Structures can show the parent of a compound that is named as a salt. ± gives the standard deviation of the averaged measurements.

Columns and labels:
[1] = test system: Saccharomyces cerevisiae BY4741 SeMeCo community; assay: mean cell size (pixel area) (pixels); higher = larger cells; settings: 10 µM; 24 h; SM minimal medium
Procedure, shortened: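 For 24 h, 70 µl of yeast culture diluted to OD600 = 0.3 from an overnight preculture at OD600 = 1.0 was kept in SM medium in 384-well plates acoustically predosed with drug, final 10 µM. The strain was Saccharomyces cerevisiae BY4741 forming a fluorescent community of four plasmids, each complementing one auxotrophy and carrying a fluorescent marker. Automated confocal microscopy of paraformaldehyde-fixed cells, analysed in Harmony, provided mean cell pixel area per well, which was averaged over 3 replicates. Same SeMeCo high-content imaging drug screen: Selleck FDA-approved drugs at 10 µM, 24 h in SM medium, 384-well plates, 3 replicates.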

[2] = test system: Saccharomyces cerevisiae BY4741 SeMeCo community; assay: z-score of prototroph abundance vs DMSO median; higher = larger share of this subpopulation than in DMSO controls; settings: 10 µM; 24 h; SM minimal medium; subpopulation (auxotrophy): Prototroph
Procedure, shortened: (§1)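 Cells of a Saccharomyces cerevisiae BY4741 community, carrying four plasmids that each restored one auxotrophy and encoded a distinct fluorescent protein, were pre-grown overnight to OD600 1.0 and diluted to 0.3. A 70 µl volume was added to 384-well plates acoustically predosed with library drugs (10 µM final) and grown 24 h in minimal SM medium. After paraformaldehyde fixation, automated confocal microscopy was used, with single-auxotroph fluorescent strains for thresholds and autofluorescence correction. The abundance of each subpopulation was scored as a z-score against the vehicle-well median.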

[3] = test system: Saccharomyces cerevisiae BY4741 SeMeCo community; assay: z-score of subpopulation abundance vs DMSO median, subpopulation auxotrophic for M; higher = larger share of this subpopulation than in DMSO controls; settings: 10 µM; 24 h; SM minimal medium; subpopulation (auxotrophy): M
Procedure, shortened: as §1

[4] = test system: Saccharomyces cerevisiae BY4741 SeMeCo community; assay: z-score of subpopulation abundance vs DMSO median, subpopulation auxotrophic for L; higher = larger share of this subpopulation than in DMSO controls; settings: 10 µM; 24 h; SM minimal medium; subpopulation (auxotrophy): L
Procedure, shortened: as §1

[5] = test system: Saccharomyces cerevisiae BY4741 SeMeCo community; assay: z-score of subpopulation abundance vs DMSO median, subpopulation auxotrophic for H; higher = larger share of this subpopulation than in DMSO controls; settings: 10 µM; 24 h; SM minimal medium; subpopulation (auxotrophy): H
Procedure, shortened: as §1

[6] = test system: Saccharomyces cerevisiae BY4741 SeMeCo community; assay: z-score of subpopulation abundance vs DMSO median, subpopulation auxotrophic for LU; higher = larger share of this subpopulation than in DMSO controls; settings: 10 µM; 24 h; SM minimal medium; subpopulation (auxotrophy): LU
Procedure, shortened: as §1

[7] = test system: Saccharomyces cerevisiae BY4741 SeMeCo community; assay: z-score of subpopulation abundance vs DMSO median, subpopulation auxotrophic for LM; higher = larger share of this subpopulation than in DMSO controls; settings: 10 µM; 24 h; SM minimal medium; subpopulation (auxotrophy): LM
Procedure, shortened: as §1

[8] = test system: Saccharomyces cerevisiae BY4741 SeMeCo community; assay: z-score of subpopulation abundance vs DMSO median, subpopulation auxotrophic for HM; higher = larger share of this subpopulation than in DMSO controls; settings: 10 µM; 24 h; SM minimal medium; subpopulation (auxotrophy): HM
Procedure, shortened: as §1

[9] = test system: Saccharomyces cerevisiae BY4741 SeMeCo community; assay: z-score of subpopulation abundance vs DMSO median, subpopulation auxotrophic for HU; higher = larger share of this subpopulation than in DMSO controls; settings: 10 µM; 24 h; SM minimal medium; subpopulation (auxotrophy): HU
Procedure, shortened: as §1

[10] = test system: Saccharomyces cerevisiae BY4741 SeMeCo community; assay: z-score of subpopulation abundance vs DMSO median, subpopulation auxotrophic for UM; higher = larger share of this subpopulation than in DMSO controls; settings: 10 µM; 24 h; SM minimal medium; subpopulation (auxotrophy): UM
Procedure, shortened: as §1

[11] = test system: Saccharomyces cerevisiae BY4741 SeMeCo community; assay: z-score of subpopulation abundance vs DMSO median, subpopulation auxotrophic for HLU; higher = larger share of this subpopulation than in DMSO controls; settings: 10 µM; 24 h; SM minimal medium; subpopulation (auxotrophy): HLU
Procedure, shortened: as §1

[12] = test system: Saccharomyces cerevisiae BY4741 SeMeCo community; assay: z-score of subpopulation abundance vs DMSO median, subpopulation auxotrophic for HLM; higher = larger share of this subpopulation than in DMSO controls; settings: 10 µM; 24 h; SM minimal medium; subpopulation (auxotrophy): HLM
Procedure, shortened: as §1

[13] = test system: Saccharomyces cerevisiae BY4741 SeMeCo community; assay: z-score of subpopulation abundance vs DMSO median, subpopulation auxotrophic for HUM; higher = larger share of this subpopulation than in DMSO controls; settings: 10 µM; 24 h; SM minimal medium; subpopulation (auxotrophy): HUM
Procedure, shortened: as §1

[14] = test system: Saccharomyces cerevisiae BY4741 SeMeCo community; assay: z-score of subpopulation abundance vs DMSO median, subpopulation auxotrophic for HLUM; higher = larger share of this subpopulation than in DMSO controls; settings: 10 µM; 24 h; SM minimal medium; subpopulation (auxotrophy): HLUM
Procedure, shortened: as §1

[15] = test system: Saccharomyces cerevisiae BY4741 SeMeCo community; assay: z-score of subpopulation abundance vs DMSO median, subpopulation auxotrophic for U; higher = larger share of this subpopulation than in DMSO controls; settings: 10 µM; 24 h; SM minimal medium; subpopulation (auxotrophy): U
Procedure, shortened: as §1

[16] = test system: Saccharomyces cerevisiae BY4741 SeMeCo community; assay: z-score of subpopulation abundance vs DMSO median, subpopulation auxotrophic for HL; higher = larger share of this subpopulation than in DMSO controls; settings: 10 µM; 24 h; SM minimal medium; subpopulation (auxotrophy): HL
Procedure, shortened: as §1

[17] = test system: Saccharomyces cerevisiae BY4741 SeMeCo community; assay: z-score of subpopulation abundance vs DMSO median, subpopulation auxotrophic for LUM; higher = larger share of this subpopulation than in DMSO controls; settings: 10 µM; 24 h; SM minimal medium; subpopulation (auxotrophy): LUM
Procedure, shortened: as §1

Row | Structure (SMILES) | mean cell size [1] | z-score of prototroph abundance [2] | z-score of subpopulation abundance [3] | z-score of subpopulation abundance [4] | z-score of subpopulation abundance [5] | z-score of subpopulation abundance [6] | z-score of subpopulation abundance [7] | z-score of subpopulation abundance [8] | z-score of subpopulation abundance [9] | z-score of subpopulation abundance [10] | z-score of subpopulation abundance [11] | z-score of subpopulation abundance [12] | z-score of subpopulation abundance [13] | z-score of subpopulation abundance [14] | z-score of subpopulation abundance [15] | z-score of subpopulation abundance [16] | z-score of subpopulation abundance [17]
1 | CC[C@H]1OC(=O)C[C@@H](O)[C@H](C)[C@@H](O[C@@H]2O[C@H](C)[C@@H](O)[C@H](N(C)C)[C@H]2O)[C@@H](CCN2C[C@H](C)C[C@H](C)C2)C[C@@H](C)C(=O)/C=C/C(C)=C/[C@@H]1CO[C@@H]1O[C@H](C)[C@@H](O)[C@@H](OC)[C@H]1OC [Tilmicosin phosphate] | 12.3 ± 0.3 | 0.18 | -0.36 | 0.06 | 2.1 | -0.57 | -0.81 | -0.03 | -0.34 | -0.01 | -0.18 | -0.09 | -0.09 | -0.75 | – | – | –
2 | NC(=O)c1cnccn1 [Pyrazinamide] | 12.6 ± 0.23 | -0.04 | 0.41 | -1.21 | -0.45 | 0.31 | -0.13 | -0.55 | – | 1.23 | -0.7 | -0.57 | 0.08 | -0.48 | 1.27 | -0.42 | -0.08
3 | CCn1cc(C(=O)O)c(=O)c2cc(F)c(N3CCNCC3)nc21 [Enoxacin] | 12.3 ± 0.26 | 0.22 | -0.85 | 1.22 | -0.39 | 0.6 | 1.61 | -1.07 | – | -0.47 | 0.23 | -0.64 | -0.01 | 0.48 | -0.4 | – | –
4 | Nc1nc2c(ncn2COCCO)c(=O)[nH]1 [Aciclovir] | 12.5 ± 0.32 | – | -0.02 | 1.26 | -0.28 | 0.29 | 0.9 | -0.46 | – | -0.79 | -0.88 | -0.49 | -1.32 | 0.48 | -0.49 | -0.76 | 0.25
5 | NC1CCN(c2nc3c(cc2F)c(=O)c(C(=O)O)cn3-c2ccc(F)cc2F)C1 (configuration not stated) [Tosufloxacin p-Toluenesulfonate Hydrate] | 12.3 ± 0.29 | 0.74 | -0.77 | -0.11 | 0.41 | -0.88 | -0.53 | -0.46 | -0.62 | -0.74 | 0.67 | -0.56 | -0.83 | -0.36 | – | -0.52 | -0.71
6 | CCC(C)(C)c1ccc(CC(C)CN2C[C@@H](C)O[C@@H](C)C2)cc1 (some centres not stated) [Amorolfine HCl] | 12 ± 0.35 | -9.52 | 9.64 | -4.45 | 8.59 | -0.63 | -0.63 | 8.92 | 5.04 | 10 | 2.33 | 10.3 | 6 | 5.77 | – | 1.91 | 3.94
7 | CN1CCC[C@@H]1Cc1c[nH]c2ccc(CCS(=O)(=O)c3ccccc3)cc12 [Eletriptan HBr] | 12.5 ± 0.44 | 0.55 | 0.9 | 0.61 | 0.1 | -1.12 | 0.75 | 0.08 | – | -0.86 | -0.54 | -0.5 | -0.47 | -0.74 | -0.94 | -0.15 | -1.48
8 | C[N+](C)(C)CCOC(=O)CCC(=O)OCC[N+](C)(C)C [Succinylcholine Chloride Dihydrate] | 12 ± 0.24 | 0.17 | 1.02 | -0.65 | -0.95 | -1.48 | 0.01 | 0.1 | – | 0.5 | -0.97 | -0.3 | -0.03 | 0.02 | – | -0.8 | -0.49
9 | CN[C@H](CC(C)C)C(=O)N[C@H]1C(=O)N[C@@H](CC(N)=O)C(=O)N[C@H]2C(=O)N[C@H]3C(=O)N[C@H](C(=O)N[C@H](C(=O)O)c4cc(O)cc(O)c4-c4cc3ccc4O)[C@H](O)c3ccc(c(Cl)c3)Oc3cc2cc(c3O[C@@H]2O[C@H](CO)[C@@H](O)[C@H](O)[C@H]2O[C@H]2C[C@](C)(N)[C@H](O)[C@H](C)O2)Oc2ccc(cc2Cl)[C@H]1O [Vancomycin HCl] | 12.1 ± 0.11 | 0 | 0.48 | -0.67 | -0.1 | 0.18 | 0.26 | 0.33 | – | 0.58 | -0.51 | 0.73 | 0.51 | -0.53 | -0.35 | -0.36 | -0.38
10 | CC(c1cc2ccccc2s1)N(O)C(N)=O (configuration not stated) [Zileuton] | 12.6 ± 0.19 | 0.05 | 0.27 | 0.85 | -0.65 | 0.65 | 0.16 | -0.32 | -0.39 | 0.34 | 0.44 | 0.43 | -0.33 | 0 | – | -0.17 | 0.12
11 | CC(C)Cc1ccc(C(C)C(=O)O)cc1 (configuration not stated) [Ibuprofen Lysine] | 13 ± 0.042 | 3.98 | -0.7 | -0.17 | -0.2 | -4.01 | -0.77 | -1.04 | -2.64 | -4.66 | -1.49 | -0.36 | -3.01 | -1.27 | – | -0.13 | -2.47
12 | OC[C@H]1O[C@H](OCC2O[C@@H](O)[C@H](O)[C@@H](O)[C@@H]2O)[C@H](O)[C@@H](O)[C@H]1O (some centres not stated) [Melibiose] | 12.5 ± 0.29 | -0.13 | 0.28 | 0.1 | -0.36 | 0.81 | -0.85 | – | 0.74 | 0.56 | -0.58 | 1.11 | 0.46 | 1 | 0.61 | 0.32 | 0.14
13 | O=C1OCCN1/N=C/c1ccc([N+](=O)[O-])o1 [Furazolidone] | 13.1 ± 0.18 | 3.52 | 1.9 | 2.57 | 3.6 | -5.41 | 1.07 | – | -5.84 | -6.39 | -2.4 | -0.06 | -3.95 | -0.24 | -7.17 | 2.14 | -2.42
